GRP78 ERSR act – induces the endoplasmic reticulum stress response in human glioma cells; 420,000 compounds, 0.02% hits; Potency, µM, for the others: at the top dose activation, most hits filed as activators; U87-MG GRP78 promoter luciferase reporter, 16 h; further: potency means the concentration at half of the fitted maximal effect; series mostly up to about 76 µM; % of control where 0% means no effect; nearly all actives have a fitted effect of over 35% in size
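ERSR induction read as luciferase luminescence (Bright-Glo, 10 min at room temperature) in stably transfected human U87-MG glioma cells exposed to compounds for 16 h, using GRP78 as sensor.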
Pin1 inhibitor – human Pin1 inhibition; Q13526; Pin1 FP peptide displacement, HiFluor488, 10 min; AID 504891; Potency, µM (doses to about 115 µM), for inactives: at the highest dose activity, negative = inhibition, hits mostly inhibitors; 390,000 compounds, 0.009% hits; active means well fitted inhibition curve with a large enough effect in the polarisation, with a control signal flat, not every such curve was filed as active; inconclusive means small, poorly fitted or top-dose-only effect, or effect the other way, or a change in a side signal; inactive means no such curve, though single readings can be large or run the other way; the % refers to the polarisation; further: potency means the concentration at half of the fitted maximal effect; on the % scale 0 is the no-effect control and ±100 the full control effect
Target sequence (Q13526 whole entry, looked up): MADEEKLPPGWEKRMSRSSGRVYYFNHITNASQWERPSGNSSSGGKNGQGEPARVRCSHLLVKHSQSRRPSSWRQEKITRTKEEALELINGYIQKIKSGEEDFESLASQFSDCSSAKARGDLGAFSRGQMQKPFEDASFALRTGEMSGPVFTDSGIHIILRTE
FEN1 inh – inhibitors of human flap endonuclease 1. Potency, µM (highest dose often 114 µM), without a hit: at the highest dose activity change, negative = inhibition, usual class: inhibitors. 390,000 compounds, 0.35% hits. P39748. Recombinant FEN1 flap cleavage, fluorescence, 15 min; further: potency means the concentration at half of the fitted maximal effect; on the % scale 0 is the no-effect control and ±100 the full control effect; nearly all actives have a fitted effect of over 65% in size
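Reaction started by adding substrate (50 nM final) to 10 nM enzyme after 15 min room-temperature compound preincubation. Reads at 0 and 15 min, with data normalized and fitted to a four-parameter Hill equation.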
WRN inhibitor – inhibitors of human WRN helicase | Potency, µM (doses to about 114 µM), inactives show top-dose activity change, negative = inhibition, usual class: inhibitors | WRN helicase unwinding, fluorescent forked duplex, kinetic | Q14191 | 360,000 compounds, 0.46% hits | AID 651768; further: potency means the concentration at half of the fitted maximal effect; on the % scale 0 is the no-effect control and ±100 the full control effect; nearly all actives have a fitted effect of over 55% in size
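WRN at 20 nM final was preincubated with compound for 15 min at room temperature; reaction started with 100 nM forked duplex oligonucleotide carrying fluorophore and quencher plus 2 mM ATP (final). Unwinding followed kinetically by red fluorescence (ex 525/em 598 nm).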
PI5P4Ka inh – PI5P4K alpha (human) kinase inhibition | P48426 | PI5P4Kalpha enzyme, ADP-Glo luminescence, 60 min; stronger effect = lower value | max response, % | 330,000 compounds, 1.2% hits | AID 652105; active means max response of -50% or lower; inconclusive means between -30% and -50%; inactive means -30% or higher; further: value at the top dose of about 77 µM; on the % scale 0 is the no-effect control and ±100 the full control effect
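Reactions run in 0.038 M HEPES pH 7.4, 0.28 mM EGTA, 0.1% CHAPS and 5% DMSO, with PI5P4Kalpha, substrate, compound and 5 microM ATP final, one hour at room temperature. Readout is ADP-Glo luminescence.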
Tb PGK inh – inhibitors of T. brucei phosphoglycerate kinase | P07378 | PGK/GAPDH coupled, Kinase-Glo luminescence, 60 min | Potency, µM (highest dose often 57.5 µM), inactives show at the highest dose activity change, negative = inhibition, hits mostly inhibitors | 380,000 compounds, 0.043% hits; further: potency means the concentration at half of the fitted maximal effect; on the % scale 0 is the no-effect control and ±100 the full control effect; nearly all actives have a fitted effect of over 60% in size
Target sequence (P07378 whole entry, looked up): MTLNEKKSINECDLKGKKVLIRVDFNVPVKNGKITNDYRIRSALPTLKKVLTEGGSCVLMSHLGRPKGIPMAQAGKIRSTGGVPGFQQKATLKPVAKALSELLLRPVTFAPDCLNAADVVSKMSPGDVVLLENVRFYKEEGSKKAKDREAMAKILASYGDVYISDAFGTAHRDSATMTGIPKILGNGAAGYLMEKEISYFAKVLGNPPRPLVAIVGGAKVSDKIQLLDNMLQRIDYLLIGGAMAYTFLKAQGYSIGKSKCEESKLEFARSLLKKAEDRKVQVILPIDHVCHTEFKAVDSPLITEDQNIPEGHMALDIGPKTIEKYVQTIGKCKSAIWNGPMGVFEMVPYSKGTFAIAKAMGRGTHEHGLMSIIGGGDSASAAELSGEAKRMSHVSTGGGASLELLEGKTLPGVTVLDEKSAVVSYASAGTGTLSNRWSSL
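Recombinant glycosomal PGK reaction used 1,3-bisphosphoglycerate generated in-well by GAPDH (100nM final) in 100mM TEA pH 7.6, 5mM MgCl2, 0.01% Tween-20. After 60 minutes at room temperature, ATP was read by Kinase-Glo Plus luminescence end-point.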
Numbers without * were called inactive; i = inactive; ? = inconclusive; . = no result given; ! = not active in a repeat; [ ] = another dose, or the depositor's remark. In the library only some 1.3% were active in any assay of this set; here they are far more common. Unless noted, the call rests on the fitted dose curve; in most records, active means well fitted curve in the direction sought with a large enough effect; inconclusive means small, poorly fitted or top-dose-only effect, or another doubt; inactive means no such curve, though single readings can be large; an effect the other way counts as inactive or inconclusive.

SMILES | GRP78 ERSR act | Pin1 inhibitor | FEN1 inh | WRN inhibitor | PI5P4Ka inh | Tb PGK inh
CC(C)CC1=C/C(=C/c2ccc(-c3ccccc3)o2)C(=O)O1 | 3.0% | ? | ? | 50.1µM* | -68.0* | -8.2%
Cc1ccccc1-c1n[nH]c(=S)n1/N=C/C=C/c1ccco1 | -4.0% | . | 15.8µM* | ? | -83.8* | -16.1%
O=C(O)c1cc(NCc2cc(O)ccc2O)ccc1O | -2.9% | ? | 8.91µM* | . | . | .
CCOC(=O)N1CCc2c(sc3[nH]c(=S)[nH]c(=S)c23)C1 | -4.1% | -0.8% | -28.9% | -21.2% | -66.9* | 11.2%
Cc1oc(-c2ccc(F)cc2)cc1-c1nn2c(-c3ccoc3C)nnc2s1 | -3.4% | ? | -10.9% | ? | -74.4* | -15.6%
Cc1ccsc1/C=N/Nc1nc(=O)[nH]nc1C | -7.5% | -3.6% | -5.8% | 0.9% | ? | 28.2µM*
O=c1cc2oc3cc(O)c(O)cc3c(-c3ccccc3O)c-2cc1O | 17.1% | ? | 22.4µM* | i | -87.9* | ?
CCCSc1nnc(NC(=O)CSc2sc3c(O)cc(=O)[nH]c3c2C#N)s1 | -4.4% | . | 35.5µM* | 10µM* | -72.2* | -26.1%
CN(C)C(=O)C1CCN(c2nc(-c3ccc(Br)cc3)cs2)CC1 | . | -6.0% | . | . | . | .
CC1OC(OCC2OC(Oc3c(-c4ccc(O)c(O)c4)oc4cc(O)cc(O)c4c3=O)C(O)C(O)C2O)C(O)C(O)C1O (stereo not given) | -4.2% | . | . | . | . | .
Cc1c2c(=O)n(-c3nc4ccccc4s3)nc-2cc(O)n1Cc1ccccc1 | -3.3% | ? | ? | -8.9%[11.6 µM] | -78.5* | -10.8%
O=C1C(=Cc2cccc(O)c2O)SC(=S)N1CCCN1CCOCC1 | -0.5% | . | . | -31.1%[11.6 µM] | -71.4* | -10.3%
CC(=O)Nc1ccc2nc3c(=O)n(C)c(=O)n(C)c3nc2c1 | -4.6% | ? | ? | 10µM* | ? | -9.7%
ON=C1c2cc(OCCN3CCCCC3)ccc2-c2ccc(OCCN3CCCCC3)cc21 | -6.5% | 1.5% | 31.6µM* | -26.0% | -13.8 | 19.1%
CCC1CN(Cc2cn[nH]c2-c2ccccc2)Cc2cc(OC)ccc2O1 (stereo not given) | 2.6% | . | . | . | . | .
C#CCOCCOCCOCCNc1nc(N2CCN(C(=O)CCCCCCCCCCNC(=O)Cn3cc(C[C@@H](C)O)nn3)CC2)nc(N2CCN(C(=O)CCCCCCCCCCNC(=O)[C@@H]([C@H](C)CC)n3cc(CCCCCN)nn3)CC2)n1 | -11.1% | 20.2% | ? | ? | ? | -1.3%
Nc1ccc2nc3c(=O)n(CCc4ccccc4)c(=O)[nH]c3nc2c1 | 1.8% | . | ? | -20.5% | -62.8* | 11.0%
CC(=O)Nc1ccc2c(c1)CCc1ccccc1-2 | 6.9% | -2.0% | 14.5% | 9.3% | -0.9 | -3.6%
N#Cc1nc(NC2CCCC2)c2ncn(-c3cc(F)cc(F)c3)c2n1 | . | 1.9% | . | . | . | .
CN(Cc1cnc2nc(N)nc(N)c2n1)c1ccc(C(=O)N[C@@H](CCC(=O)O)C(=O)O)cc1 | -4.1% | 4.5% | ? | -11.4% | -68.3*! | 3.0%
COc1cc(/C=C2/C(C)=C(C#N)c3nc(N)c(C#N)c(C)c32)ccc1OCC(=O)O | 0.1% | -10.2% | ? | ? | -15.2 | -0.3%
Cc1oc(-c2ccccc2NC(=O)C2CCCO2)nc1CNC(=O)c1cc(F)c(F)cc1F (stereo not given) | -5.4% | . | . | . | . | .
O=C(Cc1ccccc1)N/N=C/c1cccn1-c1ccc([N+](=O)[O-])cc1 | -4.4% | -0.1% | 0.2% | ? | ? | -7.2%
COC(CNC(=O)c1ccc2c3c(onc13)-c1ccccc1C2=O)OC | -11.5% | ? | ? | 50.1µM* | -29.2 | -8.3%
CCOc1cc(/C=C(\C#N)c2[nH]nc(N)c2C#N)ccc1O | 5.4% | 27.5% | ? | -30.0% | -65.2* | 6.4%
SMILES | GRP78 ERSR act | Pin1 inhibitor | FEN1 inh | WRN inhibitor | PI5P4Ka inh | Tb PGK inh
Cc1cc(C)nc(N/N=C/c2sccc2C)n1 | 2.9% | -3.1% | -4.5% | -6.6% | -53.1* | 1.6%
CCO[C@H]1[C@H](NC(=O)c2cccnc2)c2ccccc2C12CCN(C(=O)c1ccoc1)CC2 | -2.4% | . | . | . | . | .
CCc1ccccc1N1CSC2=C(C#N)C(c3cc(OC)c(OC)cc3OC)CC(=O)N2C1 (stereo not given) | -3.5% | 0.6% | 4.4% | -7.1% | ? | -13.4%
Cc1cc2nc3ccc(N(C)C)cc3nc2cc1N | -10.3% | ? | ? | 50.1µM* | ? | 1.2%
CC(=O)OCC(=O)[C@@]1(O)[C@H](C)C[C@H]2C3C[C@H](F)C4=CC(=O)C=CC4(C)C3[C@@H](O)CC21C (stereo not given in full) | -1.9% | . | . | . | . | .
CC(=O)c1ccccc1-c1ccc2c(c1)CC(CNC(=O)Cc1c[nH]c3ccccc13)O2 (stereo not given) | -2.4% | . | . | . | . | .
O=C1Nc2cc(C(=O)NCCCN3CCOCC3)ccc2S/C1=C/c1ccccc1F | -4.8% | 4.3% | -12.8% | 6.2% | -2.9 | -5.2%
COc1ccc2[nH]c(-c3ccc(F)cc3F)cc(=O)c2c1 | 0.9% | . | . | . | . | .
CC1(C)OC2C(CO)OC(n3cnc4c(=S)nc(N)[nH]c43)C2O1 (stereo not given) | -2.1% | . | . | -4.2% | -22.9 | .
COc1cc(/C=N/n2c(=S)[nH]nc(C)c2=O)cc([N+](=O)[O-])c1O | -4.0% | ? | 14.6% | -5.0% | -56.9* | 3.4%
O=C(N/N=C/c1cccnc1)c1cc(Br)ccc1O | -1.1% | -2.4% | 6.5% | -2.7% | -6.5 | -4.6%
CCc1n[nH]c(=S)n1/N=C/c1cc(OC)cc([N+](=O)[O-])c1O | -8.9% | ? | -28.9% | ? | -57.1* | -23.2%
C#CCOCCOCCOCCNc1nc(N2CCN(C(=O)[C@H](CCCCN)n3cc([C@@H](N)C(C)CC)nn3)CC2)nc(N2CCN(C(=O)[C@H](Cc3cc4ccccc4[nH]3)n3cc([C@@H](N)C(C)CC)nn3)CC2)n1 (stereo not given in full) | -5.3% | 8.2% | -9.3% | ? | -57.5* | 15.8%
COc1ccc(/C=N/Nc2cc(N3CCOCC3)ncn2)c(OC)c1 | -6.0% | 3.0% | -13.4% | -3.6% | -5.5 | 5.7%
N#Cc1ccc2sn(-c3ccccc3)c(=O)c2c1 | 2.8% | . | . | -6.1% | -108.2* | -6.0%
CC(C)C[C@@H](CNCC(=O)[C@H](Cc1c[nH]c2ccccc12)NC(=O)c1[nH]cnc1C(=O)N[C@@H](C)CN)NC(=O)c1nc[nH]c1C(=O)N[C@@H](CC(=O)O)C(=O)O | -1.3% | -0.1% | 14.1% | -8.0% | -62.4* | 6.4%
COc1cc(/C=C2/C(=N)N3C(SC)=NSC3=NC2=O)ccc1OC(=O)c1ccco1 | 4.4% | 31.4% | 5.1% | -31.0% | ? | -4.3%
Oc1ccc(/C=C/c2ccccc2)c2cccnc12 | . | -0.5% | . | . | . | .

Source: PubChem BioAssay
